High-throughput results from PubChem.
Pf growth 96h: Primary qHTS for delayed death inhibitors of the malarial parasite plastid, 96 hour incubation; P. falciparum luciferase reporter growth, 96 h; AID 504834, 2011; Potency, µM (top dose mostly 28.7 µM), for inactives: at the highest dose activity change, negative = inhibition, most hits filed as inhibitors; 320,000 tested, 6.9% active; note: potency is the fitted concentration of half-maximal effect
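96 h incubation, 37 C, 5% CO2, of luciferase-reporter P. falciparum-infected RBCs (2% hematocrit, 0.05% parasitemia final) with test compounds; endpoint luminescence.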
Pf growth 48h: Primary qHTS for delayed death inhibitors of the malarial parasite plastid, 48 hour incubation | P. falciparum luciferase growth in erythrocytes, 48 h | Potency, µM (doses to about 28.7 µM), for the others: at the highest dose activity change, negative = inhibition, actives largely listed as inhibitors | 310,000 tested, 5.9% active | AID 504832, 2011; note: potency is the fitted concentration of half-maximal effect
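Cell-based growth assay: transgenic P. falciparum expressing firefly luciferase, cultured in red cells within RPMI 1640 containing 0.5% w/v Albumax, 24 mM bicarbonate and gentamycin. A drop in luciferase activity indicates inhibition.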
HCMV antiviral: qHTS Assay for inhibitors of the human cytomegalovirus (HCMV); AID 1259415, 2018; HFF cells, HCMV-luciferase reporter, 72 h; hits give low values; activity change, negative = inhibition, % at 57.5 µM; 410,000 tested, 4.5% active; in the data active = activity change below about -60%; inconclusive = no clear call, values can overlap the other calls; inactive = above about -39%
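Two compound doses tested in HFFs infected with HCMV-luciferase, MOI 1 PFU/cell, 72 h at 37C. Lysate luminescence read with OneGlo; data normalized against buffer-only and 10uM Salinomycin inhibitor controls.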
HCV inhibitor: qHTS Assay for Inhibitors of Hepatitis C Virus (HCV) | AID 651820, 2012 | Huh7.5.1 HCVcc-Cre infection, luciferase reporter, 44 h | Potency, µM (highest dose often 41.8 µM), for inactives: at the top dose activity change, negative = inhibition, hits mostly inhibitors | 340,000 tested, 3.4% active; note: potency is the fitted concentration of half-maximal effect
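Infectious HCV cell culture screen: compound-treated cells (1,000/well, pre-plated 4 h) are infected with HCVcc-Cre at roughly 0.5 moi and grown 44 h. Infection is quantified by luciferase signal after 15 min substrate incubation at room temperature.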
An asterisk follows results filed as active; ? = inconclusive; nt = not tested or not shown; [ ] = another dose, or the depositor's remark. A selection: hits, their analogues and other compounds. The true share with any hit is near 13%. Unless noted, calls come from the whole dose curve; as a rule, active = well fitted inhibition curve with a large enough effect; inconclusive = small, poorly fitted or top-dose-only effect, or another doubt; inactive = no such curve, though single readings can be large or run the other way. % is set by controls: 0 for no effect and ±100 for the full control effect.

SMILES	Pf growth 96h	Pf growth 48h	HCMV antiviral	HCV inhibitor
CCOC(=O)c1c(C)[nH]c(C)c1C(=O)COc1ccc(NC(=O)c2ccco2)cc1	14%	?	-64*	-14%
COc1ccc(CCn2c(-c3ccccc3)nc3c(c(=O)c4ccccc4n3C)c2=O)cc1	?	0%	23	6%
COCCn1c(C)cc(C(=O)CN2C(=O)NC3(CCCCCCC3)C2=O)c1C	nt	21%	123	1%
CCCOc1ccc(C(=O)Nc2ccc3oc(-c4ccc5ccccc5c4)nc3c2)cc1	nt	nt	36	nt
CC(=O)N(CCC(Cc1ccccc1)c1ccc2c(c1)OCO2)Cc1ccc(Cl)cc1 (configuration not stated)	8.3µM*	9.3µM*	-33	11µM*
CCOC(=O)c1cccc(Nc2c3c(nc4ccccc24)CCC3)c1	nt	nt	-27	nt
CCN(Cc1nc2ccccc2c(=O)[nH]1)Cc1nc2cc(OC)c(OC)cc2c(=O)[nH]1	-10%	?	34	16%
CC(=O)Nc1ccc(S(=O)(=O)n2nc(C)cc2C)cc1	0.93µM*	-3%	15	10%
Cc1ccc(S(=O)(=O)Nc2cc3c4c(c2)C(C)C(=O)N4CCC3)cc1 (configuration not stated)	?	10µM*	-10	6%
CC(C)Cc1nc(N2CCN(C(=O)Cc3ccccc3)CC2)c(C#N)c2c1COC(C)(C)C2	2%[5.75 µM]	-25%	nt	nt
Cc1ccc(C(=O)COC(=O)c2cc(-c3ccc(Cl)cc3)nc3ccccc23)cc1	nt	nt	7	nt
N#Cc1c(N)nc2c(c1-c1cccs1)CCCC2	17%	6%	?	-11%
CN(CCC#N)C(=O)COC(=O)c1ccc2[nH]c3c(c2c1)CCCC3	0%	26%	-73*	?
Cc1cc(N2CCN(c3ccccc3)CC2)n2cnnc2n1	nt	nt	-32	nt
O=C(CSc1oc(-c2ccc(F)cc2)nc1S(=O)(=O)c1ccc(Cl)cc1)c1ccccc1	nt	nt	-11	nt
Cc1nc2ccccc2n1-c1nc(-c2ccco2)cc(C(F)(F)F)n1	nt	1%	-104*	3.2µM*
COc1ccccc1NC(=O)Cc1csc(NC(=S)Nc2ccc(C)cc2)n1	10µM*	?	-102*	?
CCOC(=O)c1c[nH]c2c(Cl)ccc(Cl)c2c1=O	-8%	14%	10	12%
CCOC(=O)c1cnc2ccc(C)cc2c1Nc1ccc(N2CCOCC2)cc1	10µM*	?	-13	?
COc1cc(O)c(C(CCN2CCN(c3ccccc3)CC2)c2ccc(N(C)C)cc2)c(OC)c1 (configuration not stated)	0.66µM*	0.83µM*	59	-2%
Cc1ccc(-c2csc(Nc3ccccn3)n2)cc1	?	-25%	-8	-26%
OCC#CCSc1nnc(-c2ccncc2)o1	0.29µM*	16%	-24	-2%
Cn1cc(S(=O)(=O)N2CCCCCC2)cc1C(=O)Nc1ccc(Cl)c(C(F)(F)F)c1	nt	nt	-17	nt
COc1ccc(S(=O)(=O)N2CCOC23CCN(S(=O)(=O)c2ccc(C)cc2)CC3)cc1	?	15µM*	-25	?
CCCCc1c(-c2ccccc2OC)ncn1CCc1ccc(OC)cc1	nt	nt	-64*	nt
COc1ccc(NC(=O)C2CCC(C(C)(C)C)CC2)cc1S(=O)(=O)N1CCOCC1 (configuration not stated)	13µM*	?	-7	?
COC(=O)c1cccc(Cn2c(Cl)c(/C=N/NC(=O)c3ccco3)sc2=O)c1	8.3µM*	9.3µM*	0	-21%
Nc1c2c(nc3ccc(Br)cc13)N(Cc1ccccc1)CC2	-12%	0%	-32	10µM*
Cc1ccc(S(=O)(=O)n2nc(-c3ccccc3)nc2NCc2ccc(Cl)cc2)cc1	nt	nt	15	nt
